# High-throughput results (PubChem BioAssay)
# Most compounds without a hit are left out; they make up all but 4% or so of the library.
# BoNT A protease: inhibitors of Botulinum neurotoxin A light chain protease; inhibition, % at 10 µM; 360,000 tested, 0.17% active; multiplex microsphere protease substrate cleavage, flow cytometry; further: plate controls were buffer without enzyme for full effect and enzyme alone for no effect
# Anthrax LF inh2: inhibitors of Bacillus anthracis lethal factor protease | multiplex microsphere protease cleavage assay, LF | inhibition, % at 10 µM | 360,000 tested, 0.12% active | AID 588501; further: plate controls were buffer without enzyme for full effect and enzyme alone for no effect
# Target sequence (P15917 whole entry, looked up): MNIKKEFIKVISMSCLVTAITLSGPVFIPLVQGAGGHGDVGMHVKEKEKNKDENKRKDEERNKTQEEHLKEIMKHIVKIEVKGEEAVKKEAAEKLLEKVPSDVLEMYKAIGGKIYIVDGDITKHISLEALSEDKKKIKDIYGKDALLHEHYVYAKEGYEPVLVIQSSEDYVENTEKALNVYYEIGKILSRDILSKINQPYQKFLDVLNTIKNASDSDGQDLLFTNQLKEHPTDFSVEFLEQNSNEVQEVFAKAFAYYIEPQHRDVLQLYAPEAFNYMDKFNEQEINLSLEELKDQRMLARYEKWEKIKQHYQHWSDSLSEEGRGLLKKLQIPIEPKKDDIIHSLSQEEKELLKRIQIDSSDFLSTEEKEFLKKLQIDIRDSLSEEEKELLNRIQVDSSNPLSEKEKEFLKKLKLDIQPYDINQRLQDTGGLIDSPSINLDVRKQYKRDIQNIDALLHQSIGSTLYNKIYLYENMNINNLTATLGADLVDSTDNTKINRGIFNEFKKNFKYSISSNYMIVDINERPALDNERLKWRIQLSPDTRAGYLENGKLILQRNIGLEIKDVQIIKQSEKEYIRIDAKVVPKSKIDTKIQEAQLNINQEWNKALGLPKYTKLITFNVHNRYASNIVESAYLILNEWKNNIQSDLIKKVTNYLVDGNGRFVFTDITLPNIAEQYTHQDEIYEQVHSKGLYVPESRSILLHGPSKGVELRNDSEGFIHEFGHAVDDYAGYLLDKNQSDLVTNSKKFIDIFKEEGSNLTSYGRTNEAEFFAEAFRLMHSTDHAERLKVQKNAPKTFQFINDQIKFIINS
# MazEF act: activators of E. coli MazEF toxin-antitoxin RNase; AID 504720; P0AE70; activation, % at 20 µM; FAM/BHQ RNA-DNA oligo cleavage fluorescence, 5 h; 350,000 tested, 0.32% active; in the data active means activation above about 50%
# BoNT-F LC inh: blocks Botulinum neurotoxin F light chain protease; Multiplex microsphere protease cleavage assay, flow cytometry; inhibition, % at 10 µM; 360,000 tested, 0.22% active; in the data active means inhibition above about 35%, passing the limit was not always enough; inconclusive means no clear call, values can overlap the other calls; further: plate controls were buffer without enzyme for full effect and enzyme alone for no effect
# Bead autofluor: counter-screen for toxin protease inhibitors: compound fluorescence. compound autofluorescence counterscreen, microsphere flow cytometry; hits give high values. fluorescence intensity (no concentration beside the values). 360,000 tested, 3.1% active; in the data active means fluorescence intensity above about 16000; inconclusive means no clear call, values can overlap the other calls
# VHR inh abs: DUSP3 (human) phosphatase inhibition; P51452; 290,000 tested, 0.52% active; inhibition, % at 13.3 µM; AID 1654; recombinant VHR phosphatase, pNPP absorbance; in the data active means inhibition above about 50%
# Numbers without * were called inactive; ? = inconclusive; · = no result shown; ! = repeats disagree. Unless noted, no stated cut-off is given here; in the data, active means inhibition above about 30%; inconclusive means no clear call, values can overlap the other calls; inactive means below that.
SMILES,BoNT A protease,Anthrax LF inh2,MazEF act,BoNT-F LC inh,Bead autofluor,VHR inh abs
CCOc1ccccc1-n1c(SCC(N)=O)nnc1-c1ccc(O)cc1,2,-1,-4,4,19710*,2
Nc1cc(=O)nc(SCC(=O)N(C2CCCCC2)C2CCCCC2)n1-c1ccccc1,?,1,-3,-3,16646*,18
Cc1ccc(CS(=O)(=O)Cc2ccc(C(=O)NCCCN3CCOCC3)o2)cc1,-1,-3,-1,-8,11212,22
COCCCN1C(=O)N(c2ccc(F)cc2)C(=O)C1CC(=O)Nc1ccccc1 (centres undefined),-1,-9,1,15,3627,-20
CCc1nc(Nc2ccncc2)c2oc3ccccc3c2n1,0,-1,3,-2,20587*,19
CCN(CC)C(c1ccc(F)cc1)c1nnnn1C1CCCCC1 (centres undefined),2,-1,0,4,21991*,32
O=C(CSc1nc(=O)n(CCCN2CCOCC2)c2c1CCCC2)Nc1cccc(F)c1,·,·,0,·,·,·
CC(C)C(NS(=O)(=O)c1c(Cl)cccc1Cl)C(=O)OCC(=O)c1c[nH]c2ccccc12 (centres undefined),58*,15,3,-16,4613,8
COc1ccc([C@@H]2Sc3cc(OC)ccc3N(CCN(C(C)C)C(C)C)C(=O)[C@H]2OC(C)=O)cc1,3,-4,3,5,20962*,18
CC(COC(=O)c1ccccc1)(COC(=O)c1ccccc1)/[N+]([O-])=C/c1ccccc1,0,2,-6,2,2282,-3
CCCOc1ccc(-c2nnn(CC(=O)c3ccc4c(c3)OCCO4)n2)cc1,-1,1,-27,-10,9481,21
N#Cc1cc2c(nc1SCC(=O)Nc1nccs1)CCCCC2,-3,-7,-8,-5,20116*,6
CCOc1cc(/C=C/c2nc3ccccc3s2)ccc1OCC(=O)N1CCOCC1,0,1,-10,7,2505,11
COc1nsnc1N1CCOCC1,0,-2,8,4,3386,8
CCOc1ccccc1C(=O)OCC(=O)Nc1ncc(C(F)(F)F)cc1Cl,-6,0,-4,-6,21522*,-12
CCOc1ccccc1NC(=O)Cn1cnc2c(cnn2-c2ccc(C)c(C)c2)c1=O,0,-3,162*,-3,2820,14
O=C(NC1CCCCC1)C(c1ccc(O)cc1)N(CC1CCCO1)C(=O)C1COc2ccccc2O1 (centres undefined),0,0,3,0,20282*,31
Cc1cc(C)cc(CC2CC(=O)N(c3ccc(Cl)cn3)C2=O)c1 (centres undefined),1,-4,-3,1,22513*,47
CCNS(=O)(=O)c1ccc(CCC(=O)NCc2ccc(C)cc2)cc1,0,7,5,-2,4552,15
CC(=O)Nc1ccc(S(=O)(=O)N2CCCN(S(=O)(=O)c3ccc(C)cc3)CC2)cc1,-10,-2,11,-15,27039*,15
CC(=O)Nc1cncc(-c2ccccc2C(C)=O)n1,0,2,·,6,3727,·
CCCNC(=O)c1c(N)n(-c2ccc3c(c2)OCO3)c2nc3ccccc3nc12,?,-4,6,-1,21855*,1
CN(C)S(=O)(=O)N(CC(=O)Nc1ccc(F)c(F)c1)c1ccccc1,1,-1,-4,0,19146*,-17
COc1ccc(/C=N/Nc2nnc(-c3ncc[nH]3)c3ccccc23)cc1,-1,1,-2,1,21400*,23
COC(=O)c1cc(OC)c(OC)cc1NC(=O)C1CCC(=O)N1S(=O)(=O)c1ccc(C)cc1 (centres undefined),0,0,4,-2,9381,10
SMILES,BoNT A protease,Anthrax LF inh2,MazEF act,BoNT-F LC inh,Bead autofluor,VHR inh abs
Cc1cc([N+](=O)[O-])c2[nH]c(C(=O)N/N=C/c3ccccc3C(=O)O)c(-c3ccccc3)c2c1,1,2,-5,-1,19535*,90*
COc1ccc(NC(=O)c2cc(C3CCCCN3C(=O)c3ccc(C#N)cc3)on2)c(C)c1 (centres undefined),0,6,·,-1,3814,·
CCc1cc(C(=O)COc2ccccc2F)c(O)cc1O,?,-6,-7,2,18558*,-16
COc1ccc(NC(=O)CN2CCC(C)CC2)cc1,-5,-4,-2,-7,17348*,-8
COc1cc(COc2ccc3c(C)c(CCC(=O)O)c(=O)oc3c2)cc(OC)c1OC,-1,-5,-8,-14,3610,-3
CCC(C(=O)NCCCN1CCN(CC)CC1)n1nc(C)n2c(cc3occc32)c1=O (centres undefined),2,-1,4,4,5705,-8
Cc1cc(NC(=O)c2c(F)cccc2F)n(-c2nc3ccccc3[nH]2)n1,-3,-3,-3,-5,16824*,38
Nc1ccccc1-c1nc2ccccc2[nH]1,1,-3,9,3,22286*,3
CSc1nc2ccccc2n1C(=O)Oc1ccccc1,2,1,2,6,20058*,4
Cc1ccc(C)c(CSc2nnc(-c3cccnc3)o2)c1,?,-3,4,-2,24006*,26
COc1ccccc1-c1nn2c(-c3ccco3)nnc2s1,3,2,-7,4,21284*,21
CC(C)CC(=O)Nc1nnn(C)n1,4,-7,5,7,18519*,11
C=CCCC(=O)N1CCCC(C(=O)c2cccc(OC)c2)C1 (centres undefined),2,-8,2,?,3995,57*
Cc1cc(C)n(CC(=O)c2ccc(Br)cc2)c(=O)c1C#N,0,-3,1,-2,9892,16
CCOCCCNC(=O)c1ccc2c(c1)OCO2,-1,7,4,-3,10504,3
COC(=O)c1ccc2c(c1)NC(=O)C(N1CCCCC1)S2 (centres undefined),0,-1,-2,0,22781*,14
O=C(NCCN1CCOCC1)c1noc2c1CCc1ccccc1-2,-3,0,-4,-2,23180*,14
CCOc1ccc(N2C(=O)c3cccnc3C2=O)cc1,3,-3,-12,3,19193*,20
Cc1nnc2n1N=CC=C(C(C)(C)C)S2,-2,-13,3,-3,23527*,15
CC(C)CCNC(=S)NC1CCCC1,4,-3,-3,5,20284*,31
COc1ccc(NC(=O)C2CCN(C(=O)c3ccccc3)CC2)c(OC)c1,0,-5,5,-12,8888,-2
FC(F)(F)c1cc(Oc2ccccc2)nc(-c2ccccn2)n1,0,1,8,-1,8937,44
CCOc1ccc(NC(=O)Cn2sc3nc(C)cc(C)c3c2=O)cc1,-1,-4,-37,-14,?,5
